For nine molecules, z-score and composite z-score results are on record in PubChem BioAssay.

Test [1] can be described thus: optical density shifts of acrAB sulA E. coli – strain DRC41, OD650, 48 h, E. coli filamentation inducer project, primary screen (AID 1152).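 Also: E. coli MC1000 strain DRC41 lacking acrAB efflux pump and sulA.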 Particulars: higher = more signal, called active from +8 up or from −8 down.
Test [2] is described as follows: probe aLefty1 binding on compound microarray – biochemical, small-molecule microarray, 635/667 nm fluorescence, primary screen (AID 1153).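 Also: score merges spot fluorescence with signal-to-noise ratio from the scanned slide images.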 The conditions noted are these: higher = more signal.
Test [3] is described as follows: plasmodial surface anion channel blockers, osmotic lysis – cell-based, P. falciparum Indochina, OD700, 1 h, primary screen (AID 1154). Particulars: P. falciparum Indochina infected RBC osmotic lysis, higher = more signal, called active from +8 up or from −8 down.
Test [4] can be described thus: plasmodial surface anion channel blockers, osmotic lysis – cell-based, P. falciparum Indochina, OD700, 2 h, primary screen (AID 1155).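 Also: lysis reports solute entry through the parasite surface anion channel PSAC.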 The conditions noted are these: P. falciparum Indochina infected erythrocytes, higher = more signal, called active from +8 up or from −8 down.
Test [5] can be described thus: changes in parasitized red cell lysis, either direction – P. falciparum Indochina, OD700, 3 h, PSAC antagonist project, primary screen (AID 1156). The conditions noted are these: P. falciparum-infected erythrocytes, osmotic lysis, higher = more signal, called active from +8 up or from −8 down.
Test [6] in a line: plasmodial surface anion channel blockers, osmotic lysis – cell-based, P. falciparum Indochina, OD700, 18 h, primary screen (AID 1157). The conditions noted are these: P. falciparum Indochina infected erythrocytes, osmotic lysis OD700, 18 h; higher = more signal, called active from +8 up or from −8 down.
A short description of test [7]: S6 kinase pathway phospho-S6 level changes – cell-based, A549, cytoblot, luminescence, serum-stimulated, primary screen (AID 1158).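 Also: serum-stimulated A549 lung adenocarcinoma cells; signal is phosphorylated S6 detected by cytoblot immunostaining with HRP secondary.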 The conditions noted are these: 5 h, higher = more signal.
Test [8] deals with NADPH oxidase 2 (Homo sapiens) (UniProt P04839). Briefly: compounds shifting NOX2 Amplex Red fluorescence – cell-based, HEK293-NOX2, PMA-stimulated, NOX inhibitor project, primary screen (AID 1159). Also: test concentration not given here. The conditions noted are these: 45 min, higher = more signal, called active from +8 up or from −8 down.
NADPH oxidase 2 (Homo sapiens), sequence (P04839 whole entry, looked up): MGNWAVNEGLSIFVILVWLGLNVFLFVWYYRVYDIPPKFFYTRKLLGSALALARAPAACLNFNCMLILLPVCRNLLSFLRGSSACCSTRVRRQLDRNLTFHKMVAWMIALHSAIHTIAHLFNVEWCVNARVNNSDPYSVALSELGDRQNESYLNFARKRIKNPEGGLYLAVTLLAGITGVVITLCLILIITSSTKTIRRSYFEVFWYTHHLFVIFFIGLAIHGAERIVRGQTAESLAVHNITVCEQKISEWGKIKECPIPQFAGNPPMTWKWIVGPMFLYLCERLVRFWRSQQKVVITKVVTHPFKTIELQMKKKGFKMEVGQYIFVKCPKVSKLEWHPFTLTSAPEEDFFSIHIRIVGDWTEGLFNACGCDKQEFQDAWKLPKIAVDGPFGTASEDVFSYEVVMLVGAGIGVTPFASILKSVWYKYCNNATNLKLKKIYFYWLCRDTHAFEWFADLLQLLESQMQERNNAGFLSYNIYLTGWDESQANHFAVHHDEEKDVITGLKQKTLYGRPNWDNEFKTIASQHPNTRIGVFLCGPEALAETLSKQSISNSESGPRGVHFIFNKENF
For test [9], the target named is NADPH oxidase 4 (Homo sapiens) (UniProt Q9NPH5). Briefly: compounds shifting NOX4 Amplex Red fluorescence – cell-based, HEK293-NOX4, tetracycline-induced, NOX inhibitor project, primary screen (AID 1160). The conditions noted are these: HEK293-NOX4, Amplex Red H2O2 fluorescence, 45 min; higher = more signal, called active from +8 up or from −8 down.
NADPH oxidase 4 (Homo sapiens), sequence (Q9NPH5 whole entry, looked up): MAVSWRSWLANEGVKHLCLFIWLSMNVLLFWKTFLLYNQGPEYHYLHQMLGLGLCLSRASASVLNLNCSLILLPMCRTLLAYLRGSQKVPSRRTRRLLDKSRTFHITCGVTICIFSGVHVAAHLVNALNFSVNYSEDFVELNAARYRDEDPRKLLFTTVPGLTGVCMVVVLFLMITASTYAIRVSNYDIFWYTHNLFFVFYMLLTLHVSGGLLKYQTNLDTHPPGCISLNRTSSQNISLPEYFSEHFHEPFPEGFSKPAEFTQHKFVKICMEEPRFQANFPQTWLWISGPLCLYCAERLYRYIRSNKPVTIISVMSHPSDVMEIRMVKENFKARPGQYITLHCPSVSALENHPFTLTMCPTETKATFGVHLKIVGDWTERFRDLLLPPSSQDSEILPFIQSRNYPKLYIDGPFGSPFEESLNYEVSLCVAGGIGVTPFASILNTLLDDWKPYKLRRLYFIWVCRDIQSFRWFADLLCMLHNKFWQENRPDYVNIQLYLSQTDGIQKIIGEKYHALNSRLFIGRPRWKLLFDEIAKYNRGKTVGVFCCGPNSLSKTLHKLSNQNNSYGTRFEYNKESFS
For test [10], the target named is NADPH oxidase 5 (Homo sapiens) (UniProt Q96PH1). In words: compounds shifting NOX5 Amplex Red fluorescence – cell-based, HEK293-NOX5, NOX inhibitor project, primary screen (AID 1161). The conditions noted are these: HEK293-NOX5, ionomycin, 45 min, higher = more signal.
NADPH oxidase 5 (Homo sapiens), sequence (Q96PH1 whole entry, looked up): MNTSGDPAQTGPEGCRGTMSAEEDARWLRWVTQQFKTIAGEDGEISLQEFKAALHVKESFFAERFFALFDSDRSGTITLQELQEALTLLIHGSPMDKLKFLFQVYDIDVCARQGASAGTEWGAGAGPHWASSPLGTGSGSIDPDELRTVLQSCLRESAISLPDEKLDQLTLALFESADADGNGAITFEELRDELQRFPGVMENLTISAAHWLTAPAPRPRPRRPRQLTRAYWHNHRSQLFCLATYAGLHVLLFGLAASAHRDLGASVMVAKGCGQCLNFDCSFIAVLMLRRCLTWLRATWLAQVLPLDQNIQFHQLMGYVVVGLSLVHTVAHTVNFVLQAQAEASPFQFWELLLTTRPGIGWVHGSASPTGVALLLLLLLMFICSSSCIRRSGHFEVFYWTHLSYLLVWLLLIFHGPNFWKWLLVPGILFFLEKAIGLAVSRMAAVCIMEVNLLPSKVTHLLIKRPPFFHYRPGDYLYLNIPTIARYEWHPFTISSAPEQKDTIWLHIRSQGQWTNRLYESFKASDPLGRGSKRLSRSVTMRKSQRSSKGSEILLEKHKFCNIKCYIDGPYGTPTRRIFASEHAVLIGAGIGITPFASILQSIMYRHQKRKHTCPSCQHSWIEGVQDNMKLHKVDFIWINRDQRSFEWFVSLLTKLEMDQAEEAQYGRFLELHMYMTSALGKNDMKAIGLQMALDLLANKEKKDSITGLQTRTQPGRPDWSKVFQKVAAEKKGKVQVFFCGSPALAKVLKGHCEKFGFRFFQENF
Test [11] can be described thus: compound effects on lung adenocarcinoma cell viability – A549, calcein-AM fluorescence, 48 h, basal, profiling panel (AID 1162). Also: test concentration not given here. Particulars: higher = more signal.
Test [12] is described as follows: compound effects on differentiated 3T3-L1 adipocyte viability – cell-based, 3T3-L1 adipocytes, calcein-AM fluorescence, 48 h, basal, profiling panel (AID 1163). Also: test concentration not given here. Particulars: 3T3-L1 adipocytes viability, higher = more signal.
Test [13] is described as follows: compound effects on hepatocellular carcinoma cell viability – HepG2, calcein-AM fluorescence, 48 h, basal, profiling panel (AID 1164). Also: test concentration not given here. The conditions noted are these: higher = more signal.
Test [14] in a line: compound effects on multiple myeloma cell viability – MM1S, calcein-AM fluorescence, 48 h, basal, profiling panel (AID 1165).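 Also: viability of MM1S multiple myeloma cells under basal unstimulated conditions; test concentration not given here.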 Particulars: higher = more signal.
The nature of test [15]: calcein-AM signal in unstimulated myeloma cells – cell-based, calcein-AM fluorescence, 48 h, PK04 Diversity Set, profiling panel (AID 1166).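 Also: cells grown under basal conditions without added stimulus; test concentration not given here.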 The conditions noted are these: RPMI8226 myeloma viability, higher = more signal.
Test [16] is described as follows: JC-1 mitochondrial signal, unstimulated HepG2 cells – cell-based, JC-1 fluorescence, 24 h, 100 nL compound, profiling panel (AID 1167). Also: test concentration not given here. The conditions noted are these: HepG2 mitochondrial potential, higher = more signal.
Test [17] can be described thus: JC-1 mitochondrial signal, unstimulated adipocytes – cell-based, JC-1 fluorescence, 3T3-L1 adipocytes, 24 h, 100 nL compound, profiling panel (AID 1168). Also: test concentration not given here. Particulars: JC-1 mitochondrial fluorescence, higher = more signal, called active from +8 up or from −8 down.
Test [18] can be described thus: JC-1 mitochondrial signal, unstimulated myeloma cells – cell-based, JC-1 fluorescence, RPMI8226, 24 h, 100 nL compound, profiling panel (AID 1169). Also: test concentration not given here. The conditions noted are these: JC-1 mitochondrial potential fluorescence, higher = more signal.
The nature of test [19]: JC-1 mitochondrial signal, unstimulated MM1S myeloma – cell-based, JC-1 fluorescence, 24 h, 100 nL compound, profiling panel (AID 1170). Also: test concentration not given here. Particulars: MM1S mitochondrial potential, higher = more signal.
Test [20] in a line: resazurin metabolic signal in A549 cells – cell-based, resazurin fluorescence, 24 h, PK04 Diversity Set, profiling panel (AID 1171). Also: test concentration not given here. Particulars: A549 viability, higher = more signal, called active from +8 up or from −8 down.

Calls of active or inactive are those of the source.

In the case of `Cc1cc2c(c(=O)o1)[C@@H](O)[C@H]1O[C@H]1C2=O`, the z-score in test [1] is -1.63 (inactive); in [3] it was 0.381 (inactive); in test [4] it was 0.716 (inactive); in test [5], 0.634 (inactive); in test [6], 0.348 (inactive); in [7] it was 0.0719. For the same molecule, the z-score in test [8] was 1.6 (inactive); in [9], -0.899 (inactive); in test [10], -1.31; in test [11] it was -0.223; in [12], 0.374; in test [13], 0.123. Further, the z-score in [14] is 0.65; in test [15], -1.15; in [16], -0.352; in [17] it was -0.659 (inactive); in [18], -0.141; in [19], 0.0583. Also, the z-score in [20] is -0.588 (inactive). In test [2], this molecule registered a composite z-score of -0.0547.

`C[C@H]1Cc2c(COc3ccccc3)nc3c(c2CO1)CN(CCOc1ccccc1)CC3`: the z-score in [1] is 0.49 (inactive); in test [3], 3.74 (inactive); in [4], 0.484 (inactive); in test [5], 1.68 (inactive); in test [6] it was 0.908 (inactive); in test [7] it was 0.44. For the same molecule, the z-score in [8] was 0.539 (inactive); in [9], 0.191 (inactive); in [10], -0.00428; in [11], 1.05; in [12], 0.175; in test [13], 0.93. Also, the z-score in test [14] is -0.125; in test [15], -0.517; in test [16] it was 2.33; in [17], 0.678 (inactive); in [18], -0.041; in [19], 0.184. Also, the z-score in test [20] is -0.0515 (inactive). The molecule further came in with a composite z-score in test [2] of 0.2.

As for `C=CC[C@@H]1C=C[C@H](ON=C(C)CCN2CCc3nc(-c4ccccc4)c(-c4ccccc4)cc3C2)[C@@H](CO)O1`, the z-score was 0.418 (inactive) in test [1]; 4.53 (inactive) in test [3]; 0.809 (inactive) in [4]; 0.85 (inactive) in test [5]; 0.538 (inactive) in test [6]; -0.0288 in [7]. The z-score is -2.79 (inactive) in [8]; -0.835 (inactive) in test [9]; -2.75 in test [10]; 2.2 in [11]; 0.114 in [12]; 2.31 in [13]. Moreover, the z-score in [14] was -2.36; in [15], -0.141; in test [16], 3.86; in test [17], -1.91 (inactive); in test [18], 0.518; in [19], -1.17. Further, the z-score in test [20] is 0.548 (inactive). This molecule also returned a composite z-score in test [2] of 0.0446.

On to `COC(=O)CC=C[C@@H](C)[C@@H](C=NO[C@@H](C)c1cn([C@H](CO)Cc2ccccc2)nn1)OC`, for which the z-score was -0.64 (inactive) in test [1]; -0.762 (inactive) in test [3]; -1.66 (inactive) in test [4]; -0.726 (inactive) in test [5]; -1.8 (inactive) in test [6]; 1.32 in [7]. The z-score was -0.374 (inactive) in [8]; 0.173 (inactive) in test [9]; 0.874 in test [10]; 0.52 in [11]; 1.03 in test [12]; 0.656 in [13]. Also, the z-score was 0.354 in test [14]; -0.609 in [15]; 0.341 in test [16]; 1.08 (inactive) in test [17]; 0.0532 in test [18]; 0.723 in test [19]. For the same molecule, the z-score in test [20] was -0.493 (inactive). The molecule further gave a composite z-score in test [2] of -0.275.

In the case of `CCOC(=O)NN=C1C[C@@H](O)[C@@H](O)[C@@H]2[C@@H]3C(=O)N(Cc4ccccc4)C(=O)[C@@H]3CC[C@H]12`, the z-score is -0.356 (inactive) in [1]; 1.39 (inactive) in [3]; -0.673 (inactive) in test [4]; -0.0654 (inactive) in test [5]; -1.36 (inactive) in test [6]; 0.577 in [7]. Moreover, the z-score was 1.15 (inactive) in test [8]; 0.547 (inactive) in test [9]; 0.0313 in [10]; 0.29 in [11]; 0.114 in test [12]; -1.05 in test [13]. The z-score in test [14] was 0.976; in test [15] it was -2; in test [16], 0.366; in test [17], 0.42 (inactive); in [18] it was 0.334; in test [19] it was -0.68. In addition, the z-score in [20] was 0.939 (inactive). The molecule further had a composite z-score in test [2] of -0.332.

Consider `CCOC(=O)NN=C1C[C@@H](O)[C@@H](O)[C@@H]2[C@@H]3C(=O)N(Cc4ccc5c(c4)OCO5)C(=O)[C@@H]3CC[C@H]12`, for which the z-score is 0.245 (inactive) in test [1]; 5.49 (inactive) in test [3]; 0.756 (inactive) in test [4]; 0.41 (inactive) in test [5]; 0.476 (inactive) in [6]; -0.4 in test [7]. The z-score in test [8] was -3.49 (inactive); in test [9] it was -0.0101 (inactive); in [10] it was -0.598; in [11] it was -0.257; in [12] it was -0.132; in [13] it was 0.473. Besides, the z-score in [14] is 0.457; in test [15], -0.0903; in [16], -0.268; in [17], -0.754 (inactive); in [18] it was 0.386; in test [19], -1.34. Moreover, the z-score in test [20] is -0.027 (inactive). In test [2], this molecule registered a composite z-score of -0.239.

With `CO[C@H](C1CCCCC1)[C@H](C)C=CCC(=O)OCCCc1ccccc1`, the z-score is 0.101 (inactive) in test [1]; 1.56 (inactive) in test [3]; 0.726 (inactive) in [4]; -1.17 (inactive) in test [5]; 0.22 (inactive) in test [6]; -0.285 in test [7]. Besides, the z-score in test [8] was 0.435 (inactive); in test [9] it was -3.56 (inactive); in test [10], -2.56; in [11] it was 0.19; in test [12], -0.518; in test [13], -0.0782. Also, the z-score was -0.237 in test [14]; 0.182 in [15]; 0.639 in [16]; -0.249 (inactive) in test [17]; 0.773 in test [18]; -0.199 in test [19]. Moreover, in test [20], the z-score was 0.301 (inactive). Besides, the composite z-score in test [2] was -0.194.

For the molecule `CC(CCN1CCc2nc(-c3ccccc3)c(-c3ccccc3)cc2C1)=NOC[C@@H](O)COCc1ccco1`, the z-score in test [1] was 1.17 (inactive); in test [3], 3.04 (inactive); in test [4], 0.369 (inactive); in test [5], 0.686 (inactive); in [6], 0.195 (inactive); in test [7], 0.615. Further, the z-score was -0.636 (inactive) in [8]; -0.00269 (inactive) in test [9]; -0.624 in test [10]; 1.53 in test [11]; -0.0838 in test [12]; 2.01 in test [13]. Besides, the z-score in test [14] was -0.293; in test [15] it was 0.465; in [16] it was 1.65; in test [17], -0.278 (inactive); in test [18], 1.09; in [19], -0.174. Besides, the z-score in test [20] is -0.684 (inactive). The molecule further gave a composite z-score in test [2] of -0.101.

As to `CCCCc1nc2c(c3c1C[C@H](C)OC3)CN(CCOc1ccccc1)CC2`, the z-score in test [1] is 0.19 (inactive); in [3], 1.3 (inactive); in test [4], -0.611 (inactive); in [5] it was 0.128 (inactive); in test [6], -0.421 (inactive); in [7], 1.86. Also, the z-score in [8] was -0.201 (inactive); in test [9] it was 0.25 (inactive); in test [10], 0.747; in [11] it was 1.71; in test [12], 0.734; in [13] it was 0.681. The z-score in test [14] is 0.039; in test [15], -0.657; in [16], 1.76; in test [17], 0.494 (inactive); in test [18] it was 0.539; in [19] it was 0.568. Besides, in test [20], the z-score was -0.682 (inactive). Further, in test [2], the composite z-score is -0.0186.
